Calls of active or inactive are those of the source. Calls come from the whole dose curve; as a rule, active = well fitted curve in the direction sought with a large enough effect; inconclusive = small, poorly fitted or top-dose-only effect, or another doubt; inactive = no such curve, though single readings can be large or run the other way.
biological target: Alpha-galactosidase (Coffea arabica) (UniProt Q42656); assay: Counterscreen for Glucocerebrosidase Inhibitors: qHTS Assay for Coffee Bean alpha-Galactosidase at pH 4.5 (AID 957); conditions: purified coffee bean alpha-galactosidase, fluorogenic substrate; series mostly up to 76.9 µM
Sequence (Q42656 whole entry, looked up): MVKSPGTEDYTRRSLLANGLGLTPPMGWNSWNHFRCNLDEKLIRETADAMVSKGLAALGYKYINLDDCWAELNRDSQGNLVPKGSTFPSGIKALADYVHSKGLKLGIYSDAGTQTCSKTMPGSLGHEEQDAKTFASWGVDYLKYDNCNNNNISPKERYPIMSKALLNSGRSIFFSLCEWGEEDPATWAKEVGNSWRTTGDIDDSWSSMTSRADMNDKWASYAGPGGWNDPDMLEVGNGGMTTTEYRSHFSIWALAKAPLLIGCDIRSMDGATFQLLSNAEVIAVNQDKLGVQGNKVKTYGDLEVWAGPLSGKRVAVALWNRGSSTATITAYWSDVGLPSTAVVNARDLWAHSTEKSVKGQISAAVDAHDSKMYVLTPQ
Summary of the method: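 Green coffee bean enzyme (2 nM final) was incubated with compounds (0.7 nM to 77 uM) and 4-methylumbelliferyl alpha-D-galactopyranoside (80 uM final) in 50 mM citric acid, 0.005% Tween-20, pH 4.5, 20 min at room temperature; AC50 from Hill fits.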

SMILES | outcome
O=C(O)[C@@H]1CCCN[C@H]1C(=O)O | inactive
CCCCC/C=C\C[C@H](O)/C=C\c1cccc(C[C@H](O)CCCCO)n1 | inactive
Oc1cc2c(c(Cl)c1O)CCNC[C@H]2c1ccccc1 | inactive
Oc1cc(O)cc(/C=C\c2ccc(O)c(O)c2)c1 | inactive
Nc1ncnc2c1nc(Sc1ccc(Cl)cc1)n2[C@@H]1O[C@H]2COP(=O)(O)O[C@@H]2[C@H]1O | inactive
Cc1ccccc1/C=C\C1=NCCN1 | inactive
COc1cc(=O)n(C)c2c(OC[C@@H](O)C(C)(C)O)cccc12 | inactive
C#C[C@]1(O)CC[C@H]2[C@H]3CCC4=Cc5oncc5C[C@]4(C)[C@@H]3CC[C@]21C | inactive
O=C(O)CCC(=O)N1CCC[C@H]1C(=O)O | inactive
CC1=C(\C=C/C(C)=C/C=C\C(C)=C\C(=O)O)C(C)(C)CCC1 | inactive
COc1ccc(CCN(C)CCC[C@@](C#N)(c2ccc(OC)c(OC)c2)C(C)C)cc1OC | inactive
CC(C)C[C@H](NC(=O)[C@@H](O)[C@@H](N)Cc1ccccc1)C(=O)O | inactive
CC(C)(C)c1cc(/C=C(\C#N)C(N)=S)cc(C(C)(C)C)c1O | inactive
COc1ccccc1N1CCN(CCCCNS(=O)(=O)c2cccc3c(N(C)C)cccc23)CC1 | inactive
O=C(O)/C=C\[C@H](O)c1ccc(Cl)cc1 | inactive
CC(C)NC[C@H](O)c1ccc(NS(C)(=O)=O)cc1 | inactive
Cn1cc(C(F)(F)F)nc1-c1ccc(OC[C@@H](O)CNCCOc2ccc(O)c(C(N)=O)c2)cc1 | inactive
Oc1cc2c(cc1O)[C@H](c1ccccc1)CNCC2 | inactive
CC(=O)OCC1=C(C(=O)O)N2C(=O)[C@@H](NC(=O)CSc3ccncc3)[C@@H]2SC1 | inactive
CC(C)(C)[C@@]1(O)CCN2C[C@@H]3c4ccccc4CCc4cccc(c43)[C@@H]2C1 | inactive

SMILES | outcome
NC[C@@H]1O[C@@H](O[C@H]2[C@@H](O)[C@H](O[C@@H]3[C@H](O)[C@H](N)C[C@H](N)[C@H]3O[C@@H]3O[C@@H](CO)[C@H](O)[C@H](O)[C@@H]3N)O[C@H]2CO)[C@H](N)[C@H](O)[C@@H]1O | inactive
O=C(O)/C=C\c1cnc[nH]1 | inactive
COC(=O)C1=C(C)NC(C)=C([N+](=O)[O-])[C@H]1c1ccccc1C(F)(F)F | inactive
Nc1nc2c(nc(Br)n2[C@@H]2O[C@H]3COP(=O)(O)O[C@@H]3[C@H]2O)c(=O)[nH]1 | inactive
COc1cc2c(cc1OC)[C@H](c1ccccc1)CN(C)CC2 | inactive
CCn1cc(C(=O)O)c(=O)c2cc(F)c(N3CCN[C@@H](C)C3)c(F)c21 | inactive
CC[C@H](C)C(=O)O[C@H]1CCC=C2C=C[C@H](C)[C@H](CC[C@@H]3C[C@H](O)CC(=O)O3)[C@H]21 | inactive
CNC(=O)[C@@H]1O[C@@H](n2cnc3c(N)ncnc32)[C@@H](O)[C@H]1O | inactive
Cc1ccccc1[C@@H](OCCN(C)C)c1ccccc1 | inactive
NC(=NCc1ccc(Cl)c(Cl)c1)NC(=O)c1nc(Cl)c(N)nc1N | inactive
CC[C@H](C)[C@@H]1O[C@]2(CC[C@@H]1C)C[C@H]1C[C@H](CC=C(C)[C@@H](O[C@H]3C[C@H](OC)[C@H](O[C@H]4C[C@H](OC)[C@H](O)[C@H](C)O4)[C@H](C)O3)[C@@H](C)C=CC=C3CO[C@@H]4[C@@H](O)C(C)=C[C@H](C(=O)O1)[C@@]34O)O2 | inactive
CC(C)NC[C@@H](O)COc1ccc(CCOCC2CC2)cc1 | inactive
C[C@@H]([C@H](O)c1ccc(O)cc1)N1CCC(Cc2ccccc2)CC1 | inactive
O=C(O)CCCC[C@H]1CCSS1 | inactive
N=C1Sc2ccccc2C2=NCCCN12 | inactive
CC(=O)/C(C)=N\O | inactive
C=C/C(C)=C/[C@]1(C)SC(=O)C(C)=C1O | inactive
CCCCCCCCCCCCCCCCCC(=O)NC[C@@H](COP(=O)([O-])OCC[N+](C)(C)C)OCC | inactive
CNc1ncnc2c1ncn2[C@H]1C[C@@H](OP(=O)(O)O)[C@H](COP(=O)(O)O)O1 | inactive
CN1CCc2c(cc(O)c(O)c2Cl)[C@H](c2cccc(Cl)c2)C1 | inactive
